LmPK inhibitor: inhibitors of Leishmania mexicana pyruvate kinase; Q27686; purified LmPK, Kinase-Glo ATP luminescence, 1 h; Potency, µM (top dose mostly 57.5 µM), for inactives: top-dose activity change, negative = inhibition, most hits filed as inhibitors; 290,000 compounds, 0.37% hits; further: potency means the concentration at half of the fitted maximal effect; on the % scale 0 is the no-effect control and ±100 the full control effect
Target sequence (Q27686 whole entry, looked up): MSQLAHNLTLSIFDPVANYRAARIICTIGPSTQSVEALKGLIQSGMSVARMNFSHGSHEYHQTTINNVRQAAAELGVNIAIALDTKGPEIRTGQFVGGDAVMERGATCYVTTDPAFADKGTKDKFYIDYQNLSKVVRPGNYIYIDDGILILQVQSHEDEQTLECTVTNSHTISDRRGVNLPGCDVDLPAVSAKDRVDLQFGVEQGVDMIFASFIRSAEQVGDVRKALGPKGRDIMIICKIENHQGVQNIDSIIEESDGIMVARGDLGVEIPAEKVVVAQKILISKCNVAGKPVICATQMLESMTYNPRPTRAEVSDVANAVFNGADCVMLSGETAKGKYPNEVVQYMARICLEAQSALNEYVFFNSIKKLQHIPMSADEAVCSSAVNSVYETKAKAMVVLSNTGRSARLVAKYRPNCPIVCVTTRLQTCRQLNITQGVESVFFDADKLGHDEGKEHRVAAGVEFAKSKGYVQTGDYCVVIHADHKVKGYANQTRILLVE
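Pyruvate kinase activity monitored as ATP production (luciferase luminescence). Conditions: 0.1 nM enzyme, 0.5 mM PEP, 0.1 mM ADP, 1 h, RT; normalized against uninhibited and no-enzyme wells.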
RE007 growth inh: less growth of the S. pombe RE007 Vpr strain; 360,000 compounds, 0.21% hits; Potency, µM (highest dose often 92.2 µM), inactives show at the highest dose activity change, negative = less growth, most hits filed as inhibitors; AID 651644; S. pombe RE007 Vpr strain, BacTiter-Glo ATP luminescence, 24 h; active means well fitted falling curve with a large enough effect; inconclusive means small, poorly fitted or top-dose-only effect; inactive means no such curve, though single readings can be large or run the other way; further: potency means the concentration at half of the fitted maximal effect; on the % scale 0 is the no-effect control and ±100 the full control effect; nearly all actives have a fitted effect of over 50% in size
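Fission yeast RE007 carrying one integrated HIV-1 vpr copy, seeded at OD 0.01 in PMG+AL medium with 23 nL pinned compound. Grown 24 h at 30 degrees; viability read by BacTiter-Glo luminescence after 5 min.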
TbPYK inhibitor: T. brucei pyruvate kinase inhibition | Q57TT1 | TbPYK enzyme, Kinase-Glo Plus ATP luminescence, 45 min | AID 624173 | Potency, µM (top dose mostly 76.8 µM), inactives show at the top dose activity, negative = inhibition, hits mostly inhibitors | 410,000 compounds, 0.12% hits; further: potency means the concentration at half of the fitted maximal effect; on the % scale 0 is the no-effect control and ±100 the full control effect; nearly all actives have a fitted effect of over 50% in size
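Luminescent Kinase-Glo Plus end-point after 45 min room-temperature reaction of T. brucei pyruvate kinase started with 130 uM ADP (final). Buffer TEA 50 mM pH 7.2 with KCl, MgCl2, BSA, Tween-20; titration-based qHTS with fitted concentration-effect curves.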
FBPA Giardia inh: inhibitors of Giardia lamblia fructose-1,6-bisphosphate aldolase. A8B2U2. purified Giardia FBPA. Potency, µM (highest dose often 59.6 µM), without a hit: at the top dose activity, negative = inhibition, hits mostly inhibitors. 290,000 compounds, 0.71% hits; further: potency means the concentration at half of the fitted maximal effect; on the % scale 0 is the no-effect control and ±100 the full control effect; nearly all actives have a fitted effect of over 55% in size
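Giardia FBPA (40 nM reagent) was preincubated 10 min at RT with compound (up to 57.5 uM final), then substrate plus GAPDH/TPI/NAD/arsenate coupling system with diaphorase/resazurin was added; resorufin fluorescence (525/598 nm) was read after 20 min.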
Shiga inhibitor: blocks Shiga toxin action in Vero cells; Vero cells, Shiga toxin protein synthesis inhibition reporter; inhibition, % at 38.7 µM; 290,000 compounds, 9.2% hits; AID 2315; in the data active means inhibition mostly above about 28%, no sharp cut-off; inactive means mostly below about 43%; further: 0% is about no effect
CHX counter: counter-screen for Shiga toxin inhibitors: cycloheximide protein synthesis inhibition; cell reporter, cycloheximide protein synthesis inhibition counterscreen; max response, %; 300,000 compounds, 12% hits; AID 2314; in the data active means max response mostly above about 13%, no sharp cut-off; inactive means mostly below about 14%; further: read at 38.3 µM for the half of the compounds with a filed dose; 0% is about no effect
Active calls of the source: *; [ ] = dose if it differs, or a comment. The full list was thinned out, with hits kept by preference. Unless noted, the call rests on the fitted dose curve; in most records, active means well fitted curve in the direction sought with a large enough effect; inconclusive means small, poorly fitted or top-dose-only effect, or another doubt; inactive means no such curve, though single readings can be large; an effect the other way counts as inactive or inconclusive.

How did Cc1cnc(NC(=O)c2sc3ccccc3c2Cl)s1 do in these assays?
LmPK inhibitor: -2.2%; RE007 growth inh: -5.5%; TbPYK inhibitor: 3.0%; FBPA Giardia inh: 1.8%; Shiga inhibitor: 63.5*; CHX counter: 57.2*

Results for O=C(N/N=C/c1ccc2c(c1)OCO2)C(=O)Nc1cccc(Cl)c1 ?
LmPK inhibitor: -6.8%; RE007 growth inh: 10.2%; TbPYK inhibitor: 0.0%; FBPA Giardia inh: -0.5%; Shiga inhibitor: 65.3*; CHX counter: 16.0*

How did O=C(Cc1ccc(Cl)cc1)N/N=C/c1cccs1 do in these assays?
LmPK inhibitor: 5.3%; RE007 growth inh: 7.8%; TbPYK inhibitor: -1.6%; FBPA Giardia inh: 0.8%; Shiga inhibitor: 5.8; CHX counter: -4.0

How did Cc1ccc2nc(-c3ccccc3N)[nH]c2c1 do in these assays?
LmPK inhibitor: inconclusive; RE007 growth inh: inconclusive; TbPYK inhibitor: -9.7%; FBPA Giardia inh: -22.2%; Shiga inhibitor: 69.6; CHX counter: 41.2*

Results for Cc1cccc(Nc2nnc(SCC(=O)NCc3cccs3)s2)c1C ?
LmPK inhibitor: 7.4%; TbPYK inhibitor: 10.4%; FBPA Giardia inh: 2.9%; Shiga inhibitor: 41.6*; CHX counter: 11.6

Results for O=C(NCc1ccc(F)cc1)c1ccc(CS(=O)Cc2ccc(Cl)cc2)o1 (configuration not stated) ?
TbPYK inhibitor: 1.3%

How did O=C(Nc1ccc2sccc2c1)c1ccc(Cl)s1 do in these assays?
LmPK inhibitor: -3.1%; RE007 growth inh: 6.5%; TbPYK inhibitor: -5.8%; FBPA Giardia inh: 0.2%; Shiga inhibitor: 39.2*; CHX counter: 33.4*

Results for O=C1C(=Cc2cccs2)Oc2ccccc21 ?
RE007 growth inh: -19.4%; TbPYK inhibitor: 10.1%

How did O=C(Nc1ccc2c(c1)CCO2)Nc1nnc([C@H]2C[C@H](O)[C@@H](CO)O2)s1 do in these assays?
RE007 growth inh: 17.1%; TbPYK inhibitor: 5.5%

How did O=C(NCCCc1ccccc1)c1nn(-c2ccccc2F)nc1CO do in these assays?
TbPYK inhibitor: 4.8%

Results for CCc1nnc(NS(=O)(=O)c2ccc(N/C=C\C(=O)c3ccc4ccccc4c3)cc2)s1 ?
LmPK inhibitor: 5.0%; RE007 growth inh: 4.9%; TbPYK inhibitor: -6.2%; FBPA Giardia inh: -0.9%; Shiga inhibitor: 3.2; CHX counter: 24.0*

What do the screens show for `COc1ccc(NC(=O)NCc2cccnc2)cc1`?
LmPK inhibitor: -3.6%; RE007 growth inh: -13.3%; TbPYK inhibitor: -24.4%; Shiga inhibitor: -10.7; CHX counter: 8.0

How did COC(=O)[C@@H](NC(=O)O[C@H]1C(=O)c2cc(OC)ccc2O[C@@H]1c1ccc(OC)c(Br)c1)C(C)C do in these assays?
FBPA Giardia inh: -4.0%

Results for COc1cc(-c2nc3cnccn3c2Nc2ccc(C(C)C)cc2)ccc1O ?
LmPK inhibitor: 1.3%; RE007 growth inh: -5.1%; TbPYK inhibitor: -7.0%; FBPA Giardia inh: -1.5%; Shiga inhibitor: 73.1*; CHX counter: 28.8*

How did Brc1ccc(Nc2nc3ccccc3n3nnnc23)cc1 do in these assays?
LmPK inhibitor: 0.3%; FBPA Giardia inh: 2.1%; Shiga inhibitor: 99.8; CHX counter: 65.1*

Results for COc1ccc(NC(=S)Nc2cccc(C)n2)cc1 ?
LmPK inhibitor: 1.8%; RE007 growth inh: -11.5%; TbPYK inhibitor: 3.7%; FBPA Giardia inh: 0.2%; Shiga inhibitor: 61.7; CHX counter: 18.8*

How did Fc1ccc(-c2cc3nc4c(c(N5CCOCC5)n3n2)CCCC4)cc1 do in these assays?
LmPK inhibitor: 7.3%; RE007 growth inh: -8.5%; TbPYK inhibitor: -11.4%; FBPA Giardia inh: -5.4%; Shiga inhibitor: 94.5*; CHX counter: 29.4*

How did COc1cccc(C(=O)Nc2ccc(C(=O)NCC(C)C)cc2)c1 do in these assays?
LmPK inhibitor: 2.8%; RE007 growth inh: 7.3%; TbPYK inhibitor: -8.5%; FBPA Giardia inh: 3.2%; Shiga inhibitor: 12.0; CHX counter: -5.5

What do the screens show for `O=C(NC1CCSC1)c1cccc(Cl)c1` (configuration not stated)?
LmPK inhibitor: -1.0%; RE007 growth inh: 0.4%; TbPYK inhibitor: -5.9%; FBPA Giardia inh: 1.2%; Shiga inhibitor: -4.5; CHX counter: -1.3

How did Brc1cc2c(cc1/C=N/Nc1nc3ccccc3s1)OCO2 do in these assays?
LmPK inhibitor: 4.0%; RE007 growth inh: 5.5%; TbPYK inhibitor: -1.6%; FBPA Giardia inh: 0.1%; Shiga inhibitor: 28.2*; CHX counter: 20.8*

How did COc1ccccc1N(CC(=O)Nc1cc(C)cc(C)c1)S(C)(=O)=O do in these assays?
TbPYK inhibitor: 6.7%

Results for CN1C(=O)/C(=C/c2ccc(N3CCCCCC3)o2)C(=O)NC1=S ?
LmPK inhibitor: -19.9%; RE007 growth inh: -16.3%; TbPYK inhibitor: -26.9%; FBPA Giardia inh: -6.9%; Shiga inhibitor: 64.3*; CHX counter: 40.2*

How did O=C(CSc1nnc2ccc3ccccc3n12)N1CCOCC1 do in these assays?
LmPK inhibitor: -4.2%; RE007 growth inh: 13.7%; TbPYK inhibitor: 5.0%; FBPA Giardia inh: -5.5%; Shiga inhibitor: 31.8*; CHX counter: 63.3*

Results for COc1ccc(Cn2ncc3c4sc(C)cc4n(C)c3c2=O)cc1F ?
Shiga inhibitor: 14.3; CHX counter: 4.0

What do the screens show for `CCCC(C)c1nnc(NC(=O)C2CCCO2)s1` (configuration not stated)?
LmPK inhibitor: 0.1%; RE007 growth inh: -9.7%; TbPYK inhibitor: -10.2%; FBPA Giardia inh: 0.7%; Shiga inhibitor: 35.2*; CHX counter: 40.0*

What do the screens show for `Cc1nn2c(N)c(-c3ccccc3)cnc2c1-c1ccccc1`?
LmPK inhibitor: -5.6%; RE007 growth inh: 3.7%; TbPYK inhibitor: -0.5%; FBPA Giardia inh: -12.2%; Shiga inhibitor: 31.2; CHX counter: 16.6*

Results for COc1ccc(CCNC(=O)c2ccc(Cn3c(=O)[nH]c4cc(OC)c(OC)cc4c3=O)cc2)cc1OC ?
TbPYK inhibitor: 4.2%

How did Cc1[nH]n(-c2ccccc2)c(=O)c1/C=N/NC(=O)c1cccc(F)c1 do in these assays?
LmPK inhibitor: 2.1%; RE007 growth inh: 15.4%; TbPYK inhibitor: -4.1%; FBPA Giardia inh: inconclusive; Shiga inhibitor: 66.1*; CHX counter: 42.7*

How did N/C(=N\OC(=O)CCCc1ccccc1)c1ccccn1 do in these assays?
LmPK inhibitor: inconclusive; RE007 growth inh: 0.8%; TbPYK inhibitor: 0.0%; FBPA Giardia inh: 12.3%; Shiga inhibitor: 53.5*; CHX counter: 35.4*
